Hits are enriched below; roughly 11% of the tested compounds scored in any of these assays.
WT yeast gro inh – growth inhibition of WT yeast, mitochondrial fusion screen; AID 1362; inhibition, % at 10 µM; mitochondrial fusion phenotypic screen, WT strain; actives 2.1% (n = 190,000); in the data active = inhibition above about 58%; tested in S. cerevisiae
Autophagy mod – alters autophagy in cells | MEF GFP-LC3 puncta imaging; test concentration mostly 10 µM | calls only at 10 µM (by protocol) | actives 0.98% (n = 190,000);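 active = percentage of spot-positive cells more than 3 SD above its plate mean, without a fluorescence outlier flag or 80% toxicity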;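 also: spot-positive cell cutoff set from DMSO-treated cells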
Ins promoter up – MIN6 insulin promoter up-regulation; MIN6 insulin promoter-GFP reporter, high-content imaging; active compounds read high; z-score at 5 µM; actives 0.3% (n = 190,000);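 active = z-score above 3 at 5 µM with at least 500 cells counted in the well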
Insulin prom inh – TRM-6 insulin promoter activity inhibition | TRM-6 cells (human fetal islet line), insulin promoter-eGFP reporter, imaging; reporter expression induced with tamoxifen | inhibition, % at 2 µM | actives 0.9% (n = 130,000) | AID 1273;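 active = inhibition above the mean plus 3 SD, with well images judged a real hit on visual review, cut at about 60% in these data, passing the limit was not always enough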
Lmaj promast – inhibitors of Leishmania major promastigote growth; Leishmania major promastigotes, resazurin fluorescence viability; inhibition, % at 10 µM; actives 9% (n = 200,000); AID 1063; in the data active = inhibition above about 50%;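 also: promastigotes grown with compound for 44 hours at 28 °C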
* hit, by the source's call; i = inactive; u = inconclusive; x = no result shown; + = active, no number.

SMILES | WT yeast gro inh | Autophagy mod | Ins promoter up | Insulin prom inh | Lmaj promast
Cc1nc(SCC(C)C)[nH]c(=O)c1Cc1ccccc1 | -19 | + | 0.75 | x | 0
Clc1ccc(-c2cc(C3CCNCC3)[nH]n2)cc1 | -13 | i | -0.14 | 38 | 61*
CCNC(=O)c1c(NC(=O)C2COc3ccccc3O2)sc2c1CCCC2 (stereo not drawn) | 0 | i | -1.2 | -27 | 2
Fc1ccc(C2c3[nH]c4ccccc4c3CCN2Cc2cccn2-c2ncccn2)cc1 (stereo not drawn) | 23 | i | -1 | 7 | 67*
CCOc1ccc(Nc2nc(Nc3ccc(O)cc3)nc(C)c2[N+](=O)[O-])cc1 | -3 | i | -1.3 | -13 | 14
CC(=O)c1ccc(OCC(O)CN2CC(C)OC(C)C2)cc1 (stereo not drawn) | -10 | i | 0.82 | 7 | 37
COc1ccc(C(C(=O)Nc2ccc(F)cc2)N(C(=O)Cn2nnc3ccccc32)C2CC2)cc1 (stereo not drawn) | 68* | i | x | -88 | -6
CC1CCCN(c2nc3c(c(=O)[nH]c(=O)n3C)n2CCCc2ccccc2)C1 (stereo not drawn) | -6 | i | -1.6 | -86 | 21
Cc1cc(C(=O)NCCc2ccccc2)c2cc(F)ccc2n1 | 2 | i | 1.1 | x | -6
CCOC(=O)C1=C(C)OC(N)=C(C(=O)OCC)C1c1cccnc1 (stereo not drawn) | 12 | i | 0.44 | x | 84*
Cc1cc(C)c(S(=O)(=O)N2CCN(C(=O)N(C)C)CC2)c(C)c1 | -9 | i | -0.02 | -76 | -3
O=C(Nc1cccc(C(F)(F)F)c1)c1cc2c(=O)c3ccccc3oc2nc1C(F)(F)F | -4 | i | 0.67 | 22 | 62*
Cc1ccccc1Nc1ncnc(N)n1 | -4 | i | -0.61 | -82 | -8
COc1ccc(/C=N/n2c(=S)n(C)c3ccccc32)cc1OC | 20 | i | -0.8 | 0 | 2
COc1ccc(CN2CCN(c3ccccn3)CC2)cc1OCc1ccccc1 | 13 | i | -8.9 | 15 | 72*
COc1ccccc1NS(=O)(=O)c1cccc(NC(=O)Nc2ccc(Cl)cc2)c1 | 9 | i | 0.28 | -6 | 97*
CC(C)c1nc(N2CCOCC2)c(C#N)c2c1CCCC2 | 74* | i | x | x | 3
Cc1ccccc1-n1c(SCC(=O)N2CCN(c3ccccc3)CC2)nnc1-c1ccncc1 | 20 | i | -1.7 | -12 | 62*
Cc1ccccc1Cn1c(=N)n(CC(O)c2ccco2)c2ccccc21 (stereo not drawn) | 5 | i | -1.1 | x | 78*
N#CC1=C(N)NC(SCC(=O)Nc2ccccc2)=C(C#N)C12CCCCC2 | -19 | i | x | u | 77*
COc1ccc2cc(C(=O)C3CCCN(C(=O)/C=C/c4ccccn4)C3)ccc2c1 (stereo not drawn) | -1 | i | 0.19 | x | 3
CCOc1ccc(C(=O)Nc2nncs2)cc1OCC | 19 | i | 0.45 | -57 | 1
COC(=O)/C(=C(/F)Sc1cc(C)c(O)c(C)c1)C(F)(F)F | 94* | i | x | -19 | -7
CCn1c(C(=O)Nc2ccsc2C(=O)OC)cc2sc(Cl)cc21 | 16 | + | -0.96 | x | 3
Cc1sc2nc(CSc3ccccc3)nc(N3CCOCC3)c2c1C | 53 | i | -0.65 | 26 | 82*
SMILES | WT yeast gro inh | Autophagy mod | Ins promoter up | Insulin prom inh | Lmaj promast
Cn1cccc1/C=N/NC(=O)c1cc(-c2cccs2)nc2ccccc12 | 22 | i | 0.54 | 25 | 56*
CCn1cc(C(=O)OCC(=O)NCc2ccccc2Cl)c(=O)c2ccc(C)nc21 | 13 | i | 0.33 | -8 | 28
COc1ccc(CN2CCNC(=O)C2CC(=O)NCc2cnn(C)c2)cc1OC (stereo not drawn) | 9 | i | 0.05 | x | -2
O=C(CCSc1nnc(-c2ccco2)o1)N1CCOCC1 | -5 | i | 0.62 | -8 | -7
Cc1cc(C(=O)COC(=O)c2ccc[nH]c2=O)c(C)n1C1CC1 | -1 | i | -0.62 | -8 | -5
COC(=O)c1ccc(NC(=S)Nc2ccccc2)cc1 | -10 | i | -0.23 | -43 | 14
O=C(N/N=C/c1ccc(O)cc1)c1nc(-c2ccccc2)n(-c2ccccc2)n1 | -9 | i | 0.1 | 10 | 41
Cc1cccc(N2CCN(C(=S)Nc3ccc4nc(N5CCN(C)CC5)cc(C)c4c3)CC2C)c1 (stereo not drawn) | 6 | i | -0.6 | x | 98*
Cc1cccc2cc(C#N)c(N3CCC(O)CC3)nc12 | -8 | i | -0.14 | x | 3
O=C(NCc1ccccc1)C1COc2ccccc2O1 (stereo not drawn) | 11 | i | -0.03 | 7 | 5
CN(C)c1ccc(/C=C/C=N/Nc2nc(N3CCOCC3)nc(N3CCOCC3)n2)cc1 | 10 | i | 0.39 | -8 | 1
S=C(NC1CCCCC1)N1CCOCCOCCN(C(=S)NC2CCCCC2)CCOCCOCC1 | x | x | -1.6 | x | x
COc1ccc(-c2nn3c(-c4ccco4)nnc3s2)cc1OC | -2 | i | -0.29 | 0 | 88*
O=C(Nc1ccccc1C(=O)O)c1cccc(F)c1 | x | i | x | 40 | -8
Cc1sc2nc(SCC(=O)c3cc(C)n(CC4CCCO4)c3C)n(C(C)C)c(=O)c2c1C (stereo not drawn) | 25 | i | -2.2 | x | 17
Cc1ccc(/C(N)=N/OC(=O)c2ccc(Cl)cc2Cl)cc1 | 0 | i | 0.02 | 15 | 85*
O=c1cc(NS(=O)(=O)c2ccccc2)nc(SCc2ccccc2Cl)[nH]1 | 0 | i | 0.27 | 21 | 0
Cc1cc2c3c(c1)C(C)(c1ccccc1)CC(C)(C)N3C(=O)C21C(C#N)=C(N)OC2=C1C(=O)CC(C)(C)C2 (stereo not drawn) | 28 | i | x | -38 | 51*
CCc1ccc(/C=C(\C)C(=O)c2c(C)cc(C)[nH]c2=O)cc1 | 1 | i | x | 25 | 14
O=C(Nc1ccccc1N1CCOCC1)c1cccc(F)c1 | 76* | i | -0.43 | -46 | 4
COc1ccc(/C=C2\C(=O)OCc3cc(OC)c(OC)cc32)cc1OC | -3 | i | -1.7 | x | 4
CCNc1nc(C)nc2c1oc1ccccc12 | 9 | i | 0 | x | 33
CC1(C)Cc2c(c(-c3ccccc3)[nH]c(=O)c2C#N)CO1 | 9 | i | 3.4* | x | -6
O=C(CCCn1cnc([N+](=O)[O-])n1)Nc1ccc(F)c(Cl)c1 | -4 | i | -0.06 | 27 | 83*
Cc1csc(SC(C)C(=O)NCC2CCCCC2)n1 (stereo not drawn) | 14 | i | 0.39 | 28 | 3
SMILES | WT yeast gro inh | Autophagy mod | Ins promoter up | Insulin prom inh | Lmaj promast
Cc1cccc(NC(=O)CNc2cc(C)ccc2C)c1 | 7 | i | -1.3 | x | 12
Cn1cc(CNCc2cnc3ccccn23)c(-c2ccc(Oc3ccccc3)cc2)n1 | 17 | i | -0.89 | -48 | 22
CC(=O)c1cccc(Nc2cc(C)nc3c(C)cc(C)cc23)c1 | -28 | i | -0.04 | 49 | 100*
C=CCNc1nc(N(c2ccccc2)c2ccccc2)nc(-n2ccnc2)n1 | 16 | i | 0.03 | x | 55*
COc1ccc(C(c2nnnn2Cc2ccccc2)N2CCN(c3nc4ccccc4s3)CC2)cc1 (stereo not drawn) | 8 | i | -5 | x | 100*
O=C(COC(=O)CCC(=O)c1cccs1)NC(=O)c1ccc(OC(F)F)cc1 | -11 | i | -0.71 | x | -7
CC(=O)N1CCCc2cc(S(=O)(=O)N(C)CCC#N)ccc21 | x | i | 0.24 | x | -5
O=C(COC(=O)/C=C/c1ccco1)NCCc1ccccc1 | 9 | i | -0.18 | -50 | -6

Bioassay records deposited in PubChem BioAssay by several laboratories.
